# Shown is part of a subset that was picked to be rich in hits.
# Cycloheximide cs: counter-screen for Shiga toxin inhibitors: cycloheximide protein synthesis inhibition | cell reporter, cycloheximide protein synthesis inhibition counterscreen | max response, % | 300,000 tested, 12% active | AID 2314; in the data active = max response mostly above about 13%, no sharp cut-off; inactive = mostly below about 14%; note: read at 38.3 µM for the half of the compounds with a filed dose
# LmPK inh: blocks Leishmania mexicana pyruvate kinase activity; Q27686; purified LmPK, Kinase-Glo ATP luminescence, 1 h; Potency, µM (series often up to 57.5 µM), actives largely listed as inhibitors; 290,000 tested, 0.37% active
#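 In 50 mM imidazole pH 7.2 with 7 mM MgCl2, LmPK (0.1 nM) turned over PEP (0.5 mM) and ADP (0.1 mM) for 1 h at room temperature. Luciferase read-out of ATP.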
# Giardia FBPA inh: blocks Giardia fructose-bisphosphate aldolase activity; AID 2451; purified Giardia FBPA; A8B2U2; 290,000 tested, 0.71% active; Potency, µM (top dose mostly 59.6 µM), usual class: inhibitors; note: nearly all actives have a fitted effect of over 55% in size
# Target sequence (A8B2U2 whole entry, looked up): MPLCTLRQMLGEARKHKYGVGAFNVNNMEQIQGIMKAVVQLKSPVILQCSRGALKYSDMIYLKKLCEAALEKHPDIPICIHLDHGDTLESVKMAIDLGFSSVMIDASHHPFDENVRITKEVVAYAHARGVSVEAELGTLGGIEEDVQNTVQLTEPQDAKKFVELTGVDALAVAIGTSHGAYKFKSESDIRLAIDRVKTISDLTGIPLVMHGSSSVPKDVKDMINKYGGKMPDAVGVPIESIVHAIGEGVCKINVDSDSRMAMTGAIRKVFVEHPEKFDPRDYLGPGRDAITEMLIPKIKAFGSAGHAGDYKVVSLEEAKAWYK
#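 40 nM FBPA preincubated 10 min at RT with compound (up to 57.5 uM final), then substrate plus GAPDH/TPI/NAD/arsenate coupling and diaphorase/resazurin added. Fluorescence read after 20 min at RT, 525/598 nm.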
# Shiga toxin inh: Shiga toxin inhibition; Vero cells, Shiga toxin protein synthesis inhibition reporter; inhibition, % at 38.7 µM; 290,000 tested, 9.2% active; AID 2315; in the data active = inhibition mostly above about 28%, no sharp cut-off; inactive = mostly below about 43%
# TbPYK inhibitor: inhibitors of Trypanosoma brucei pyruvate kinase | 410,000 tested, 0.12% active | Q57TT1 | TbPYK enzyme, Kinase-Glo Plus ATP luminescence, 45 min | Potency, µM (highest dose often 76.8 µM), hits mostly inhibitors; note: nearly all actives have a fitted effect of over 50% in size
#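 Luminescent Kinase-Glo Plus end-point after 45 min room-temperature reaction of T. brucei pyruvate kinase started with 130 uM ADP (final). Buffer TEA 50 mM pH 7.2 with KCl, MgCl2, BSA, Tween-20; titration-based qHTS with fitted concentration-effect curves.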
# Sm TGR block: S. mansoni TGR enzyme inhibition. 360,000 tested, 3% active. purified TGR, DTNB reduction, TNB absorbance 405 nm. Potency, µM (series often up to 114 µM), most hits filed as inhibitors; note: nearly all actives have a fitted effect of over 60% in size
#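 First, TGR (20 nM dispensed) and NADPH were mixed with compound. Second, a 15 min room-temperature incubation followed. Third, further NADPH and then DTNB were added to start the reaction. Finally, TNB absorbance was monitored kinetically.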
# Numbers stand for hits; 0 = inactive; ? = inconclusive; - = not tested or not shown; [ ] = another dose, or the depositor's remark. Unless noted, calls come from the whole dose curve; as a rule, active = well fitted curve in the direction sought with a large enough effect; inconclusive = small, poorly fitted or top-dose-only effect, or another doubt; inactive = no such curve, though single readings can be large; an effect the other way counts as inactive or inconclusive.
SMILES,Cycloheximide cs,LmPK inh,Giardia FBPA inh,Shiga toxin inh,TbPYK inhibitor,Sm TGR block
O=C(COC(=O)c1cccs1)c1ccc2c(c1)OCCO2,0,12.6µM,0,0,?,0
CCOC(=O)c1scc(-c2ccc(C)cc2)c1S(=O)(=O)Nc1cccc(CC)c1,-,-,-,-,0,0
Cc1cc(C(=O)NCCC(c2ccccc2)c2ccccc2)c(C)o1,26,0,0,0,0,?
COC(CN(C)C(C(=O)NC1CCCCC1)c1ccccc1)OC (stereo unspecified),0,0,0,0,0,?
CCCn1cc(S(=O)(=O)c2cccc(Cl)c2)c(=O)c2cc(F)c(N3CCN(CC)CC3)cc21,-,-,-,-,0,0
C[C@H]1CN([C@@H](C)CO)C(=O)CCCn2cc(nn2)CO[C@@H]1CN(C)C(=O)c1ccncc1,-,-,-,-,0,-
COc1cc([N+](=O)[O-])ccc1NC(=O)COC(=O)c1c[nH]c(=O)[nH]c1=O,-,-,-,-,0,-
Cc1cc(C(=O)COC(=O)c2ccccc2O)c(C)n1CC1CCCO1 (stereo unspecified),-,-,-,-,0,0
COCCNc1oc(-c2ccc(C)cc2)nc1C#N,22.7,0,0,0,0,0
Cc1ccc(-c2nn(-c3ccccc3)cc2C(=O)N2CCN(c3ccccn3)CC2)cc1,0,0,0,42,0,0
COc1cc(CN2CCNC(=O)C2CC(=O)NCCC2=CCCCC2)cc(OC)c1 (stereo unspecified),0,0,0,0,0,39.8µM
C/C(=C(/CCOC(=O)c1ccccc1)SS/C(CCOC(=O)c1ccccc1)=C(\C)N(C=O)Cc1cnc(C)nc1N)N(C=O)Cc1cnc(C)nc1N,-,-,-,-,0,-
COc1ccc(CCC(=O)Nc2sccc2C#N)cc1,50.5,?,0,131.3,0,?
O=c1[nH]c2ccc(Cl)cc2c(O)c1-c1ccccc1,27,0,0,78,0,0
CCOc1ccc(-c2cn3ccccc3n2)cc1[N+](=O)[O-],38,0,0,67,0,0
Fc1ccc(SCCc2ccncc2)cc1,0,0,0,0,0,0
CNC(=S)N/N=C/c1c2ccccc2c(Cl)c2ccccc12,27,0,0,87,0,0
CC(C)c1ccc(C(=O)NCCCN2CCN(CCCNC(=O)c3ccc(C(C)C)cc3)CC2)cc1,0,0,0,0,0,0
O=C(N/N=C/c1ccccn1)c1ccccc1,48,0,0,71,0,0
c1cc(N2CCCCC2)nc(N2CCCCC2)n1,-,-,-,-,0,-
O=C(N/N=C/c1ccc(Cl)cc1Cl)c1cccc(N2CCCC2=O)c1,15.8,0,-,0,0,0
COc1ccccc1-n1cnc2cc(C(=O)N3CCOCC3)ccc21,25,0,-,41,0,0
CCOc1ccc(N(CC(=O)NC2CCC(C)CC2)S(=O)(=O)c2c(C)noc2C)cc1 (stereo unspecified),0,0,-,0,0,0
C=CCn1c(C)cc(C(=O)COC(=O)c2ccc(N)c([N+](=O)[O-])c2)c1C,55,0,0,58,0,0
CCOc1ccc(/C(O)=C2/C(=O)C(=O)N(CC3CCCO3)C2c2ccc(C)o2)cc1 (stereo unspecified),0,0,0,0,0,0
SMILES,Cycloheximide cs,LmPK inh,Giardia FBPA inh,Shiga toxin inh,TbPYK inhibitor,Sm TGR block
COc1cccc(OC)c1C(=O)Nc1ccc2c(c1)Cc1ccccc1-2,0,0,0,0,0,0
COc1ccc2c(c1)NC(C)(C)C=C2C,0,0,?,0,0,39.8µM
CC(C)C[C@@H](CC(=O)N[C@@H](CCC(=O)O)CC(=O)O)NC(=O)[C@@H]1CNCC[C@H]1NC(=O)C[C@@H](NC(=O)C[C@H](Cc1c[nH]c2ccccc12)NC(=O)[C@@H]1CCCC[C@H]1N)C(C)C,-,-,0,-,-,-
Cc1ccc2cc3cc(C(=O)N4CCN(Cc5ccccc5)CC4)sc3nc2c1,0,0,0,0,0,0
Cc1cc(SCC(=O)N2CCN(C(=O)c3ccco3)CC2)c(C)cc1Br,-,-,-,-,0,?
O=C(Nc1ccc(Oc2ccccc2)nc1)C1CCCCN1Cc1ccc(O)cc1 (stereo unspecified),20,0,-,0,-,32µM
Nc1nc(CSC(=S)N2CCN(c3ccccc3)CC2)nc(Nc2ccc(F)cc2)n1,0,0,0,0,0,0
O=c1[nH]c(-c2ccccn2)cc2ccccc12,36,0,0,52,0,0
Cc1nc(SCC(=O)N(C)Cc2ccco2)c2c(C)c(C)sc2n1,0,0,0,0,0,44.7µM
N#C/C(=N/Nc1ccc([N+](=O)[O-])cc1)C(=N)N1CCCCC1,31.2,0,0,104.5,0,0
C=CCOc1ccc(C2NC(=S)NC3=C2CCc2ccccc23)cc1 (stereo unspecified),25,0,0,0,0,56µM
CCOc1ccccc1-c1nnc2n1N=C(c1cc(OC)ccc1OC)CS2,0,-,0,0,-,-
Cc1ccc(C(=O)Nc2ccc(-c3csc(C)n3)cc2)cc1,34.9,0,0,117.7,0,0
CC(C)C(=O)Nc1cccc(NC(=S)NC(=O)c2ccccc2Cl)c1,25.0,0,0,0,0,?
COC(=O)c1c(SCC(=O)Nc2cc(C)cc(C)c2)[nH]c2ccccc2c1=O,-,-,-,-,0,0
COc1ccc(S(=O)(=O)n2nc(OC(C)=O)cc2N)cc1,0,0,0,0,0,25.1µM
Cc1cc(OCC(=O)N2CCOCC2)ccc1NC(=O)c1ccccc1C,21,0,-,0,0,0
Cc1ccc(CCNC(=O)CCCn2c(=O)c3cccn3c3ccc(F)cc32)cc1,-,-,-,-,0,0
COc1ccc(-c2ccc3c(c2)c(Sc2ccccc2)c(-c2ccccc2)n3C)cn1,-,-,-,-,0,-
O=C(OCC#CCSc1nnc(-c2ccc(Br)cc2)o1)c1cccs1,0,0,0,0,0,0
CC(=O)Nc1ccc(C2NC(=O)c3ccccc3O2)cc1 (stereo unspecified),0,0,0,0,0,0
Cc1c(CNC(C)CCc2ccccc2)c(C(=O)O)c(C)n1Cc1ccc(F)cc1Cl (stereo unspecified),-,-,-,-,0,0
COc1ccccc1NC(=O)C1CC(C)OC1=O (stereo unspecified),-,-,-,-,0,-
CC(/C=C/c1ccccc1)=N/O,19,0,0,0,0,0
NC(=O)C1CCN(C2CC(=O)N(Cc3cccs3)C2=O)CC1 (stereo unspecified),0,0,0,0,0,35.5µM
SMILES,Cycloheximide cs,LmPK inh,Giardia FBPA inh,Shiga toxin inh,TbPYK inhibitor,Sm TGR block
N#Cc1c[nH]n2c(NC3CCCC3)c(-c3cccc(Br)c3)nc12,-,-,-,-,0,0
CCN(CC)S(=O)(=O)c1ccc2oc(C(=O)N3CCCCCC3)c(C)c2c1,0,0,0,0,0,0
Cc1nn(-c2ccc(N3CCCC3)nn2)c(C)c1CCC(=O)Nc1ccc(F)c(Cl)c1,-,-,-,-,0,0
CCCOc1ccc(Oc2nc(NCC(C)C)nc(N3CCOCC3)n2)nn1,-,-,-,-,0,?
N#Cc1ccc2c(c1)C[C@]1(c3ccsc3)OC3=C(C(=O)OC4(CCCCC4)C3)C2O1,0,0[11.5 µM],0[12.9 µM],0,-,?
N#CCCN(C(=O)Nc1ccccc1)C1CCCCC1,-,-,-,-,0,-

# From PubChem BioAssay
